# Values without a mark were called inactive.
# Test system: gramicidin D channels in DC22:1PC lipid vesicles (bilayer-modifying potency)
# Assay: initial Tl+ fluorescence quench rate relative to no-drug control (NormRate, gramicidin monomer-dimer shift) (ratio (fold of control)); higher = stronger bilayer-modifying effect (equilibrium shifted toward conducting dimers), active = 1.5 or more
# Details: 10 µM; lipid concentration 50 µM; temperature: 25 °C
# Method: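 Stopped-flow fluorescence quench assay: ANTS-loaded DC22:1PC large unilamellar vesicles doped with gramicidin D (1:2000), 50 µM lipid, equilibrated 10 min with 10 µM drug (0.1% DMSO), mixed with Tl+ quench buffer at 25°C. Initial quench rate (Tl+ influx) was fitted with a modified stretched exponential and normalised to the no-drug control rate (NormRate); duplicates from two independent LUV preparations (triplicates for 7 drugs).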
row,SMILES,initial Tl+ fluorescence quench rate
1,Cc1cc(C)nc(-n2nc(C)cc2Nc2ccccc2)n1,1.32
2,COc1ccc(-c2nn(C(C)C)c3ncnc(N)c23)cc1OC,1.01
3,NC(=O)c1cc(-c2ccsc2)ccc1OCCOc1ccccc1,1.14
4,CCCNC(=O)N1CCC2(CC1)CC(=O)c1cc(C)ccc1O2,1.15
5,O=C(NC1CC1)c1ccc(N2CCOc3ccc(Cl)cc32)s1,3.52 (active)
6,Nc1ncnc2[nH]nc(Cc3cccc4ccccc34)c12,1.15
7,COc1ccc(-c2onc(C(F)(F)F)c2-c2ccc(Cl)cc2)c(O)c1,1.38
8,COc1cc(Br)cc2cc(C(=O)Nc3cccc(C(F)(F)F)c3)c(=O)oc12,1.05
9,O=C(Nc1c(O)cccc1-c1nc2c(C(=O)O)cccc2o1)c1cc(-c2ccccc2)on1,1.35
10,C[C@H](c1ccc2c(c1)CCCC2)N(C)c1ncc2c(N)nc(N)nc2n1,2.15 (active)
11,COc1ccc(-c2nc(-c3cccc(NC(=O)Cc4ccc(F)cc4)c3)no2)cc1OC,1.47
12,O=C(Nc1ccc(C(F)(F)F)c(C(F)(F)F)c1)c1cc(Cl)ccc1O,2.9 (active)
13,Cc1cc2nc(NC(=O)C(C)(C)C)nc(Cl)c2n1Cc1ccc(Cl)cc1,1.77 (active)
14,O=C(Nc1ccccc1)c1ccc(-c2cc3ccncc3cc2OC2CCNCC2)s1,1.8 (active)
15,Cc1[nH]c2ccccc2c1[C@@H](c1cccs1)N1CCN(C)CC1,1.44
